Reference: PubChem BioAssay AID1259343 (VanderVen Lab, College of Veterinary Medicine, Cornell …, 2017)
Among all 6,200 compounds or so, about 2,900 (47%) were called active. Rule as the data show it: active = inhibition above about 50%; inactive = the rest. The set was probably picked from earlier hits. The list shows a part of the results.

Assay: Mycobacterium tuberculosis growth inhibition, primary screen (AID 1259343)
Conditions: inhibition: at 10 µM, active compounds read high; outcome: 10 uM

Row | SMILES | inhibition
1 | O=C1OCC(CO)(CO)N=C1NNc1ccc(I)cc1 | 36.3% (inactive)
2 | O=S(=O)(c1cc(Br)ccc1Br)N1CCC1c1ccccc1 (stereo not drawn) | 77.1% (active)
3 | CC[N+](CC)=c1ccc2nc3c(cc(N)c4ccccc43)oc-2c1 | 102% (active)
4 | OCC1O[C@H]([S-])[C@@H](O)C(O)[C@@H]1O.[Au+] (stereo partly drawn) | 5.4% (inactive)
5 | N#CC1=C2Sc3ccccc3N2C(O)(C(F)(F)F)C(C(=O)C(F)(F)F)=C1 (stereo not drawn) | 71.5% (active)
6 | CCCc1c(C(=O)O)c(C2CC2)nn1-c1ccc(OC)cc1 | 17.7% (inactive)
7 | O=c1cc(CSc2nnc(-c3ccc(Cl)s3)o2)occ1O | 80.1% (active)
8 | O=S(=O)(Nc1ccc(Cl)cc1F)c1ccc(Br)cc1Cl | 71% (active)
9 | COc1ccc(N=c2scc(-c3cc4ccccc4o3)n2CC2CCCO2)cc1 (stereo not drawn) | 77% (active)
10 | COc1ccc(C(=O)COC(=O)c2ccccc2[N+](=O)[O-])cc1OC | -15.5% (inactive)
11 | Cc1cc(Cl)ccc1NS(=O)(=O)c1ccc(F)c(F)c1F | 23.8% (inactive)
12 | CCc1ccc(C(=O)NCc2ccc(C#N)cc2)o1 | 12.2% (inactive)
13 | Cc1ccc(OCCN(C)Cc2nc(COc3ccccc3)no2)cc1 | 80% (active)
14 | CN=c1scc(-c2ccccc2Br)n1N=Cc1cccc(O)c1 | 28.8% (inactive)
15 | O=C1N(c2ccc3c(c2)OCO3)C(c2cccc(F)c2)C1(F)F (stereo not drawn) | 27% (inactive)
16 | O=C(NC1CC1c1ccccc1)C1(c2ccccc2)CCC1 (stereo not drawn) | 38.3% (inactive)
17 | COC(=O)c1c(C)oc2ccc(OCC(=O)c3ccc(F)cc3)cc12 | 87.5% (active)
18 | Cc1nc(N)sc1-c1ccc([N+](=O)[O-])o1 | -7.32% (inactive)
19 | O=S(Cc1cccc(C(F)(F)F)c1)Cc1ccc(Cl)cc1Cl (stereo not drawn) | 42.1% (inactive)
20 | COc1ccc(NCC(=O)NCC(F)(F)F)cc1Cl | 95.5% (active)
21 | O=C1NC(=S)SC1=Cc1cccc(C(F)(F)F)c1 | 14.4% (inactive)
22 | CN(Cc1cccc(-n2cccn2)c1)Cc1nc(Cc2ccccc2Cl)no1 | inactive
23 | Cc1ccc(Cl)cc1N1CCN(C(=O)Nc2nncs2)CC1 | 2.42% (inactive)
24 | COc1ccc(-n2nnnc2SCc2ccc(C#N)cc2)cc1 | 82.8% (active)
25 | CCOc1ncccc1C(=O)NCc1ccc(C)c(F)c1 | 35.2% (inactive)

Row | SMILES | inhibition
26 | CC1C/C(=C\c2cccnc2)C(=O)/C(=C/c2cccnc2)C1 (stereo not drawn) | 63% (active)
27 | O=S(=O)(Nc1cc(Cl)ccc1O)c1cc(Br)ccc1Br | 105% (active)
28 | S=c1[nH]nc(COc2ccc(Cl)cc2)o1 | 91.8% (active)
29 | Cc1ccc(Sc2ccccc2N2CCNCC2)c(C)c1 | 83.7% (active)
30 | O=C(NC(=S)NC1C2CC3CC(C2)CC1C3)c1cccs1 (stereo not drawn) | 56.9% (active)
31 | CCSc1nc2c(c(C3CC=CCC3)c1C#N)CCC2 (stereo not drawn) | 45.2% (inactive)
32 | O=c1c(C=NCc2ccco2)c(NCc2ccco2)nc2ccccn12 | 88.3% (active)
33 | CN(C)C=Nc1ccc(OC(F)F)c(Cl)c1 | 92% (active)
34 | CC(C)NC(=O)c1ccc(OCc2cccs2)cc1 | -17.8% (inactive)
35 | O=C(O)CC[N+](=O)[O-] | 98.6% (active)
36 | O=C1C=CC(=O)N1c1cc(Cl)c(Cl)cc1Cl | 11.4% (inactive)
37 | CC(NC(=O)c1cc(Br)ccc1O)c1ccccc1 (stereo not drawn) | 17.3% (inactive)
38 | COCC(C)NC(=O)C12CCC(C)(C(=O)O1)C2(C)C (stereo not drawn) | 100% (active)
39 | COc1ncc(CN2CCCC(CCc3ccccc3C(F)(F)F)C2)cn1 (stereo not drawn) | 77.6% (active)
40 | CC1CCN(C(=O)CCc2nc(-c3ccc(F)cc3)no2)CC1 | 87.9% (active)
41 | Cc1cccc(-n2cc(CNCC3CCCO3)c(-c3cccc(F)c3)n2)c1 (stereo not drawn) | inactive
42 | COc1cccc(Cn2c(=O)c(C(=O)N3CCCC3)nn(-c3cc(C)cc(C)c3)c2=O)c1 | 3.71% (inactive)
43 | O=S1(=O)CCN2N=C(SCc3ccc(Cl)cc3)SC2=N1 | 2.87% (inactive)
44 | CC(=O)N1CCN(CC(=O)Nc2nc3ccc(F)cc3s2)CC1 | 15.5% (inactive)
45 | CCOc1ccc(NC(=O)Cc2ccc(C)s2)cc1 | 59.7% (active)
46 | O=[N+]([O-])c1ccc2[nH]c(=S)sc2c1 | -16.1% (inactive)
47 | Cc1cc2cccc(C(=O)N3CCN4CCN(C)C(=O)C4C3)c2o1 (stereo not drawn) | 0.8% (inactive)
48 | Cc1cc(C)nc(Nc2nc(C(N)Cc3ccc(Cl)cc3)cs2)n1 (stereo not drawn) | 73.2% (active)
49 | Cc1ccc(F)c(OCc2nc(Cc3ccccc3F)no2)c1F | 81.3% (active)
50 | O=C(Nc1ccc2c(c1)Cc1ccccc1-2)c1ccco1 | 90% (active)

Row | SMILES | inhibition
51 | COc1ccc2cc(C(=O)NNC(=O)c3ccccn3)c(C)nc2c1 | 0.1% (inactive)
52 | CCC(C)NC(=O)Cc1csc(SCc2ccc(C)cc2)n1 (stereo not drawn) | -14.8% (inactive)
53 | O=S(=O)(Oc1ccc2ccccc2c1Cl)N1CCCCC1 | 0.9% (inactive)
54 | O=C(c1ccc2c(c1)OCCO2)N1CCOC(CCc2ccccc2)C1 (stereo not drawn) | 39.8% (inactive)
55 | c1ccc(OCc2noc(CN3CCN(c4ccccn4)CC3)n2)cc1 | 43% (inactive)
56 | Cc1nc2sc3c(c2c(=O)n1NC(=S)NC(=O)C12CC4CC(CC(C4)C1)C2)CCCC3 | 67.3% (active)
57 | CCC(C)(C)C1CCC(=NNc2ccc([N+](=O)[O-])cc2)CC1 (stereo not drawn) | 74.3% (active)
58 | CC(C)(C)c1nc2sc3c(c2c(=O)o1)CCCC3 | 25.7% (inactive)
59 | Cc1ccc(Cl)c2sc(NCCN(C)C)nc12 | 36.2% (inactive)
60 | COc1ccc2c(c1)OCC(C(=O)C(C#N)c1nc3ccccc3o1)C2 (stereo not drawn) | 99.3% (active)
61 | O=C(Nc1ccc(N2CCCCC2)cc1)c1ccc(Cl)s1 | 94% (active)
62 | Cc1c(Br)c(C(F)(F)F)nn1CC(=O)Nc1ccc(Oc2cc([N+](=O)[O-])cc([N+](=O)[O-])c2)cc1 | 61.4% (active)
63 | CCN(CC1COc2ccccc2O1)C(=O)NCc1sccc1C (stereo not drawn) | -23.5% (inactive)
64 | CCCC(=O)Oc1c(S(=O)(=O)c2ccc([N+](=O)[O-])cc2)c(C)nn1-c1ccccc1 | 28.6% (inactive)
65 | O=S(=O)(/C=C/c1ccc(Cl)cc1)Oc1ccc(F)c(F)c1 | 92.7% (active)
66 | NC(=O)c1ccc(-c2nc(-c3ccc4c(c3)OCCO4)c(-c3ccccn3)[nH]2)cc1 | 40.2% (inactive)
67 | COc1ccc(-c2c(C)noc2-c2ccc(OC)cc2O)cc1 | 16.2% (inactive)
68 | CCCc1cc(NCC2CCCO2)n2nc3nc(C)cc(C)c3c2n1 (stereo not drawn) | 98.6% (active)
69 | O=C(Cc1cc(-c2cc3ccccc3o2)on1)NCCCc1ccccc1 | 93.4% (active)
70 | O=S(=O)(N1CCN(c2ccccc2)CC1)C(F)(F)C(F)(F)C(F)(F)C(F)(F)F | 21.4% (inactive)
71 | NC(=O)COc1ccc(C(=O)N2CCc3sccc3C2)cc1 | 67% (active)
72 | O=C(COc1ccccc1)NN=Cc1ccc(Br)cc1 | 89.4% (active)
73 | FC(F)Oc1ccc(NC(=S)Nc2ccc3c(c2)OCCO3)cc1 | 85.3% (active)
74 | N#Cc1nc(COc2ccc(Br)cc2)oc1NCCCn1ccnc1 | 62.4% (active)
75 | O=S(=O)(Nc1ccc(Br)cc1Cl)c1ccc(F)cc1 | 50.5% (active)

Row | SMILES | inhibition
76 | CCC(CC)C(=O)Nc1cc(-c2cccs2)nn1-c1nc(C)c(C)c(=O)[nH]1 | -21.5% (inactive)
77 | FC(F)(F)c1ccnc(NCC2COc3ccccc3O2)n1 (stereo not drawn) | 96.6% (active)
78 | N#Cc1ncn(CC(=O)Nc2ccc(OC(F)F)c(Cl)c2)n1 | 73.2% (active)
79 | COCCN=c1scc(-c2ccc(OC(F)F)cc2)n1N=CC1CC2C=CC1C2 (stereo not drawn) | 101% (active)
80 | COc1cccc(-c2cc(C(=O)O)nc3cc(C(C)(C)C)nn23)c1 | 100% (active)
81 | O=C(c1cc(COc2ccc(-n3cncn3)cc2)on1)N1CCC(c2ccncc2)CC1 | 35.6% (inactive)
82 | N#CC(Cc1ccccc1)NC(=O)/C=C/c1ccccc1Br (stereo not drawn) | 88.1% (active)
83 | NC(N)=NN=Cc1ccc(-c2ccccc2)cc1 | 38.6% (inactive)
84 | O=C(CSC(F)(F)F)NCC1CCC1 | -78.2% (inactive)
85 | Cc1ccc(NC(=O)NC(=O)CN(Cc2ccco2)C2CC2)cc1C | -3.72% (inactive)
86 | c1ccc(CCc2nc(-c3ccncc3)no2)cc1 | inactive
87 | O=C(NNC(=O)c1cc2cc(Cl)ccc2o1)c1cnccn1 | 101% (active)
88 | Cc1ccc(C(=O)NCCN(C)c2ccccc2)c(C)c1 | 35.9% (inactive)
89 | CCOc1ccc(Oc2ccc(NC(C)=O)cc2)cc1 | -0.29% (inactive)
90 | O=C(O)C1Nc2c(Cl)cc(Cl)cc2C2C=CCC12 (stereo not drawn) | 101% (active)
91 | Cc1ccc2nc(/C(Cl)=C/c3cccc(OCc4cccc(C#N)c4)c3)cc(=O)n2c1 | 32.1% (inactive)
92 | Cc1nc(-n2nc(-c3cccs3)cc2NC(=O)c2ccccc2F)[nH]c(=O)c1C | 83.2% (active)
93 | Nc1scc(-c2ccc(Oc3ccccc3)cc2)[n+]1CCCS(=O)(=O)[O-] | 68.1% (active)
94 | C=CCn1c(=NC(=O)c2ccc(OC)cc2)sc2cccc(OC)c21 | 39.7% (inactive)
95 | CC(=O)Nc1ccc(/C=C2\C(=O)c3c(O)ccc(Cl)c3C2C)cc1 (stereo not drawn) | 28.3% (inactive)
96 | COc1ccc(C2NC(=O)NC(C)=C2C(=O)OCc2ccccc2)c(OC)c1 (stereo not drawn) | -11.8% (inactive)
97 | COc1ccc(Oc2ccc(C(=O)NCCc3cnc[nH]3)cc2)cc1 | 52.5% (active)
98 | Cc1cc(OCc2cccc(Cl)c2)ccc1N | 92.4% (active)
